From PubChem BioAssay
This is a sample that favours compounds with a hit; in the whole collection about 4% have one here.
ERAP1 HTS inh: ERAP1 (human) enzyme inhibition. 340,000 tested, 0.15% active. recombinant ERAP1, Leu-AMC fluorescence, 60 min. inhibition, % at 10.7 µM. Q9NZ08;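 active = mean replicate inhibition of at least 30%, or all replicates individually reaching that 30% level; inactive = mean below 30% and not every replicate reaching it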;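 also: 0% = neutral control wells and 100% = L-leucinethiol positive control wells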
Target sequence (Q9NZ08 whole entry, looked up): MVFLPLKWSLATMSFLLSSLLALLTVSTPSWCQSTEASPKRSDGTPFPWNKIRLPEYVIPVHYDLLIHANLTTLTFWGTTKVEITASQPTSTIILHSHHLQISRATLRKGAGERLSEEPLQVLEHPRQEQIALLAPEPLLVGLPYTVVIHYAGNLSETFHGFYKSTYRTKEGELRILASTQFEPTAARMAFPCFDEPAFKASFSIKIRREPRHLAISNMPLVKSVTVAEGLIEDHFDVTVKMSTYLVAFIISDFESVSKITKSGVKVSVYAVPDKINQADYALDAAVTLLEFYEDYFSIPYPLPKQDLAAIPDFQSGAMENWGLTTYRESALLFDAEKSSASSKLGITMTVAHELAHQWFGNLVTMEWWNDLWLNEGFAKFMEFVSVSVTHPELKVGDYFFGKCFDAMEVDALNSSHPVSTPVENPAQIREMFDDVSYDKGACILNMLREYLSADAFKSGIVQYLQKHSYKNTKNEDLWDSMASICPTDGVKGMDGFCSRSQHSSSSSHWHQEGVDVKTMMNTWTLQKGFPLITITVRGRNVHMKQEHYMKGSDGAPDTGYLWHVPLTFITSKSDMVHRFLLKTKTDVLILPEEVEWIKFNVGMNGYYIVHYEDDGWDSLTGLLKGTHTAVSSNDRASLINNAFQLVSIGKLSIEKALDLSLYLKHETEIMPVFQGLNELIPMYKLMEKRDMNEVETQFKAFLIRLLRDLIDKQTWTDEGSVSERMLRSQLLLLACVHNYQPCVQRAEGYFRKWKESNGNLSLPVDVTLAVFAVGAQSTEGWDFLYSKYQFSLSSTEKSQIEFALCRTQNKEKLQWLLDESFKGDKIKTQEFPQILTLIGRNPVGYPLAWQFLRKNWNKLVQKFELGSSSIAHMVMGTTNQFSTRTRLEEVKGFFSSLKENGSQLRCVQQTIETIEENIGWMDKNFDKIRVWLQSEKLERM
RAD52 inh: inhibitors of human RAD52 DNA annealing; AID 651710; recombinant RAD52 DNA annealing, FRET fluorescence; 360,000 tested, 0.46% active; inhibition, % at 18.7 µM;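 active = every replicate showing at least 50% inhibition; inconclusive = mean inhibition at least 50% but not in every replicate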
FGF22 binding: shifts melting point of recombinant human FGF22 | Q9HCT0 | recombinant FGF22 thermal shift, SYPRO orange fluorescence; percent of sucrose octasulfate shift, DMSO zero | activity (Tm shift, normalised), % at 9.99 µM | 340,000 tested, 1.5% active | AID 651658;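 active = mean Tm shift, scaled 0 neutral to 100 positive control, at about 1.3% or above, every replicate too, limit read from the data; inconclusive = no clear call, values can overlap the other calls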
MLL AF4-AF9 inh: inhibitors of human MLL-AF4/AF9 interaction. 350,000 tested, 0.47% active. AlphaScreen, biotin-AF4 peptide binding to FLAG-AF9. inhibition, % at 10 µM. P42568;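 active = every replicate reaching a set inhibition limit, whatever the replicate mean, cut at about 25% in these data; inconclusive = mean inhibition reaches that limit but some replicates miss it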;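 also: 0% = plate neutral control median and 100% = total signal loss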
DENV2 CPE: protects cells from dengue virus 2 cytopathic effect; DENV2-infected cells, cytopathic effect rescue, plate reader; CPE inhibition, % at 9.99 µM; 350,000 tested, 1.7% active; in the data active = CPE inhibition above about 20%, passing the limit was not always enough; inconclusive = no clear call, values can overlap the other calls; tested in BHK-21 cells;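 also: 0% = median of neutral control wells and 100% = median of positive control wells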
* marks the source's active call; other numbers are inactive results.

What do the screens show for `C/C=C/c1cnc2c(c1)C(=O)N([C@H](C)CO)C[C@@H](C)[C@@H](CN(C)C(=O)Nc1ccc(F)cc1)O2`?
ERAP1 HTS inh: 5.0; RAD52 inh: 4.5; FGF22 binding: 0.1; MLL AF4-AF9 inh: -3.4; DENV2 CPE: -1.3

How did CC(C)C#Cc1ccc([C@@H]2[C@H](CO)N3CCCCN(CC4CC4)C[C@@H]23)cc1 do in these assays?
ERAP1 HTS inh: -3.1; RAD52 inh: 4.5; FGF22 binding: -0.4; MLL AF4-AF9 inh: 13.4; DENV2 CPE: 21.7*

What do the screens show for `C[C@@H]1CN([C@@H](C)CO)C(=O)c2cc(NS(=O)(=O)c3ccc(Cl)cc3)ccc2O[C@@H](C)CCCCO[C@H]1CN(C)S(=O)(=O)c1cn(C)cn1`?
ERAP1 HTS inh: -3.2; RAD52 inh: -11.6; FGF22 binding: 1.4*; MLL AF4-AF9 inh: -18.1; DENV2 CPE: 0.6

How did COc1ccc(N=C2NN=C(c3c(C)[nH]c4ccccc34)CS2)cc1 do in these assays?
ERAP1 HTS inh: -3.9; RAD52 inh: -17.6; FGF22 binding: 43.4*; MLL AF4-AF9 inh: 5.3; DENV2 CPE: -1.0

How did COc1ccc2[nH]cc(CCNS(=O)(=O)Cc3ccccc3)c2c1 do in these assays?
ERAP1 HTS inh: 2.1; RAD52 inh: -18.5; FGF22 binding: 43.2*; MLL AF4-AF9 inh: 4.4; DENV2 CPE: 0.4

How did CN(C(=O)c1cc2c(=O)n3ccccc3nc2n1C)C1CCCCC1 do in these assays?
ERAP1 HTS inh: 60.8*; RAD52 inh: -21.9; FGF22 binding: -0.2; MLL AF4-AF9 inh: -5.7; DENV2 CPE: -1.2

What do the screens show for `COc1ccc(S(=O)(=O)N2CCN(C(=S)NC3CCCCC3)CC2)cc1`?
ERAP1 HTS inh: -1.4; RAD52 inh: 0.7; FGF22 binding: 43.3*; MLL AF4-AF9 inh: -3.3; DENV2 CPE: 0.6

What do the screens show for `C[C@H]1CN([C@@H](C)CO)C(=O)Cc2cc(NC(=O)Nc3ccc(C(F)(F)F)cc3)ccc2O[C@@H]1CN(C)C(=O)Nc1ccc2c(c1)OCO2`?
ERAP1 HTS inh: 0.3; RAD52 inh: -3.9; FGF22 binding: -0.4; MLL AF4-AF9 inh: 5.7; DENV2 CPE: -11.1

Results for O=C(Nc1cc(F)ccc1F)N[C@H]1CC[C@H](CCn2cc(C3CCCC3)nn2)O[C@H]1CO ?
ERAP1 HTS inh: -4.2; RAD52 inh: 2.0; MLL AF4-AF9 inh: -0.8; DENV2 CPE: 10.0

What do the screens show for `CN1c2ccc(Br)cc2[C@H]2[C@H](CCN2C(=O)C2CCCCC2)[C@H]1CO`?
ERAP1 HTS inh: -0.1; RAD52 inh: -3.6; FGF22 binding: 0.0; MLL AF4-AF9 inh: -2.9; DENV2 CPE: -5.7

Results for COc1cc([N+](=O)[O-])ccc1NC(=O)NCc1ccco1 ?
ERAP1 HTS inh: -1.7; RAD52 inh: -18.7; FGF22 binding: 43.9*; MLL AF4-AF9 inh: -2.8; DENV2 CPE: 5.1

How did C[C@@H]1CN([C@H](C)CO)C(=O)c2cccc(NC(=O)C3CCOCC3)c2O[C@@H]1CN(C)S(C)(=O)=O do in these assays?
ERAP1 HTS inh: -1.0; RAD52 inh: -3.1; FGF22 binding: 0.0; MLL AF4-AF9 inh: -2.1; DENV2 CPE: 2.0

What do the screens show for `CC(=O)N1CCN(c2ccc(NC(=O)c3ccc(Cl)c(Cl)c3)cc2)CC1`?
ERAP1 HTS inh: -1.9; RAD52 inh: -3.4; FGF22 binding: -0.3; MLL AF4-AF9 inh: -1.9; DENV2 CPE: 4.1

What do the screens show for `N#Cc1ccc(CN2CCN(C(=O)CC(NC(=O)c3ccccc3)c3ccccc3)CC2)cc1` (stereo not drawn)?
ERAP1 HTS inh: -7.3; RAD52 inh: -28.1; FGF22 binding: 0.2; MLL AF4-AF9 inh: -6.9; DENV2 CPE: 62.5*

How did N=C(N)c1ccc(OCCCCCOc2ccc(C(=N)N)cc2)cc1 do in these assays?
ERAP1 HTS inh: 3.1; RAD52 inh: 16.0; FGF22 binding: -0.1; MLL AF4-AF9 inh: 5.8; DENV2 CPE: 6.1

How did CN(C)c1ccc(S(=O)(=O)NCC(=O)N2CCN(S(=O)(=O)c3cccc(F)c3)CC2)cc1[N+](=O)[O-] do in these assays?
ERAP1 HTS inh: 1.4; RAD52 inh: -3.1; FGF22 binding: 0.0; MLL AF4-AF9 inh: 9.2; DENV2 CPE: 16.5

What do the screens show for `Cc1ccc(NC(=O)c2nnn(-c3cccc(C(F)(F)F)c3)c2N)cc1`?
ERAP1 HTS inh: 2.5; RAD52 inh: 3.8; FGF22 binding: 53.3*; MLL AF4-AF9 inh: -1.6; DENV2 CPE: -7.6

Results for Cc1ccc(S(=O)(=O)N2C[C@H](O)COC[C@@H]3O[C@H](CC(=O)NCC4CCCCC4)CC[C@H]32)cc1 ?
ERAP1 HTS inh: 2.2; RAD52 inh: 54.3*; FGF22 binding: 0.0; MLL AF4-AF9 inh: 11.3; DENV2 CPE: -7.0

Results for CCCC[C@@H]1C=C(C(=O)O)[C@H](c2ccc3c(c2)OCO3)N1S(=O)(=O)c1ccc(C)cc1 ?
ERAP1 HTS inh: 3.7; RAD52 inh: -18.1; FGF22 binding: 1.8*; MLL AF4-AF9 inh: 1.1; DENV2 CPE: -4.6

How did C[C@H]1CN([C@@H](C)CO)C(=O)c2cccc(NC(=O)c3cnccn3)c2O[C@@H]1CN(C)Cc1ccc2c(c1)OCO2 do in these assays?
ERAP1 HTS inh: 9.9; RAD52 inh: -13.7; FGF22 binding: 0.3; MLL AF4-AF9 inh: 1.4; DENV2 CPE: 24.2*

How did C[C@H](CO)N1C[C@H](C)[C@@H](CN(C)C(=O)c2cccc(F)c2)Oc2cc(-c3cccc(F)c3)ccc2S1(=O)=O do in these assays?
ERAP1 HTS inh: 3.7; RAD52 inh: -2.2; FGF22 binding: -0.7; MLL AF4-AF9 inh: 3.8; DENV2 CPE: -11.3

What do the screens show for `C[C@@H]1CN([C@@H](C)CO)C(=O)c2cc(C#CCN(C)C)cnc2O[C@@H]1CN(C)C(=O)Nc1cccc(F)c1`?
ERAP1 HTS inh: -5.0; RAD52 inh: -1.9; FGF22 binding: -0.5; MLL AF4-AF9 inh: 1.8; DENV2 CPE: -6.4

Results for COc1ccc(S(=O)(=O)N2CCC(C(=O)NCCN3CCOCC3)CC2)cc1C ?
ERAP1 HTS inh: -0.6; RAD52 inh: 3.4; FGF22 binding: -0.3; MLL AF4-AF9 inh: -0.6; DENV2 CPE: -3.3

Results for CC(=O)Nc1cccc(C(=O)OCC(=O)NNC(=O)c2ccc([N+](=O)[O-])cc2)c1 ?
ERAP1 HTS inh: -3.1; RAD52 inh: -2.7; FGF22 binding: 0.1; MLL AF4-AF9 inh: 0.0; DENV2 CPE: -4.7

Results for Cc1cc(OCC(=O)NC(Cc2c[nH]c3ccc(O)cc23)C(=O)O)c2c(C)c(C)c(=O)oc2c1 (stereo not drawn) ?
ERAP1 HTS inh: 6.0; RAD52 inh: -6.2; FGF22 binding: 1.1; MLL AF4-AF9 inh: -2.8; DENV2 CPE: 93.6*

How did Cc1ccc(NC2CCCN(C(=O)c3ccoc3)C2)cc1C (stereo not drawn) do in these assays?
ERAP1 HTS inh: 0.7; RAD52 inh: -15.4; FGF22 binding: -0.4; MLL AF4-AF9 inh: 3.5; DENV2 CPE: -0.4

How did CC(C)CC#Cc1ccc2c(c1)O[C@@H](CN(C)C(=O)Cc1ccccc1)[C@@H](C)CN([C@H](C)CO)S2(=O)=O do in these assays?
ERAP1 HTS inh: -1.0; RAD52 inh: 15.8; FGF22 binding: -0.5; MLL AF4-AF9 inh: -1.4; DENV2 CPE: 6.2

What do the screens show for `C[C@@H]1CN([C@H](C)CO)C(=O)c2cc(NC(=O)Nc3ccc(C(F)(F)F)cc3)ccc2O[C@@H](C)CCCCO[C@H]1CN(C)Cc1ccc2c(c1)OCO2`?
ERAP1 HTS inh: -0.6; RAD52 inh: 44.1; FGF22 binding: -1.3; MLL AF4-AF9 inh: 8.5; DENV2 CPE: -32.7
